# In PubChem BioAssay (NCI):
# This is part of a sample that, as a whole, favours compounds with a hit. Of some 83,000 tested, about 20% had one in any assay.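 Treatment: one concentration, 48 hours, 96-well format. Scoring: percent growth, with anything below 10 considered active.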 A number with no mark means an inactive call. Active and inactive are the calls of the source.
# Legend:
# Assay in all cases: NCI-60 one-dose screen, 48 h (100 = growth as untreated, 0 = no growth, -100 = all killed)
# SK-MEL-2 melanoma = details: 10 µM unless noted
# EKVX NSCLC = details: 10 µM unless noted
# SN12C renal = details: 10 µM unless noted
# UO-31 renal = details: 10 µM unless noted
# TK-10 renal = details: 10 µM unless noted
# ACHN renal = details: 10 µM unless noted
# CAKI-1 renal = details: 10 µM
# CCRF-CEM leukemia = details: 10 µM unless noted
# MOLT-4 leukemia = details: 10 µM unless noted
# SR leukemia = details: 10 µM unless noted
# RPMI-8226 leukemia = details: 10 µM unless noted
# OVCAR-5 ovarian = details: 10 µM unless noted
# OVCAR-4 ovarian = details: 10 µM unless noted
# SK-OV-3 ovarian = details: 10 µM unless noted
# IGROV1 ovarian = details: 10 µM unless noted
# OVCAR-3 ovarian = details: 10 µM unless noted
# HS 578T breast = details: 10 µM unless noted
# NCI/ADR-RES ovarian = details: 10 µM unless noted
# OVCAR-8 ovarian = details: 10 µM unless noted
# A498 renal = details: 10 µM unless noted
SMILES,growth (SK-MEL-2 melanoma),growth (EKVX NSCLC),growth (SN12C renal),growth (UO-31 renal),growth (TK-10 renal),growth (ACHN renal),growth (CAKI-1 renal),growth (CCRF-CEM leukemia),growth (MOLT-4 leukemia),growth (SR leukemia),growth (RPMI-8226 leukemia),growth (OVCAR-5 ovarian),growth (OVCAR-4 ovarian),growth (SK-OV-3 ovarian),growth (IGROV1 ovarian),growth (OVCAR-3 ovarian),growth (HS 578T breast),growth (NCI/ADR-RES ovarian),growth (OVCAR-8 ovarian),growth (A498 renal)
CCOC(=O)c1c(NC(=O)c2ccc(F)cc2F)sc2c1CCC(=O)C2,98.3%,97.7%,99%,83.8%,124%,95.6%,80.1%,98.2%,95.8%,88%,106%,104%,102%,104%,100%,113%,103%,96.8%,–,–
O=C1NC(=O)c2c1c1c3ccccc3ccc1c1[nH]c3ccccc3c21,-12.5% (active),11.1%,17.3%,-4.64% (active),-4.05% (active),-2.53% (active),4.16% (active),9.91% (active),3.16% (active),-9.49% (active),1.6% (active),49.6%,25.8%,2.2% (active),9.53% (active),–,12.7%,0.105% (active),6.43% (active),–
CSc1ccc(/C(=N/N=C(N)N)c2ccccc2)cc1,58.7%,48.1%,27.9%,35.1%,63.9%,28.6%,42%,10.6%,22.3%,19.7%,17.9%,48.3%,67.2%,66.2%,21.8%,–,31.8%,40.3%,29.5%,–
COc1ccc(CCN2C(=O)/C(=C/c3nc(CO)cs3)SC2=S)cc1,96.9%,95.2%,83.6%,34%,61.6%,72.7%,63.4%,67.6%,87.5%,60.4%,17.7%,102%,91.8%,97.9%,91.4%,–,106%,95.7%,97.5%,–
COc1ccc(Cn2cc3c(c2-c2cc(OC)c(OC)c(OC)c2)CCCc2cnoc2-3)cc1N,55.4%,46.6%,40.5%,38.2%,78.9%,40.1%,31.5%,15.5%,17.4%,18%,19.9%,38.2%,–,65.6%,35.2%,–,13%,15.5%,47.3%,–
CN(C)C(=O)C1=NC(CO)C(=O)N(c2ccc(Cl)cc2)N1 (configuration not stated),99%,99.5%,105%,82.5%,91.1%,101%,92%,104%,103%,107%,101%,96.5%,114%,114%,101%,110%,104%,104%,–,–
CC(C)c1nn(-c2ccccc2)c(N2CCCCC2)c1/C=N/NC(N)=S,104%,82.1%,89.9%,64.5%,113%,87.2%,69.2%,89.7%,83.6%,88.8%,78.2%,98.7%,72.4%,106%,–,–,103%,86.9%,97.1%,–
O=C(COc1ccc(C2SCC(=O)N2c2ccccc2)cc1)c1ccccc1 (configuration not stated),103%,81.2%,92.3%,78.5%,124%,92.5%,79.2%,98.9%,88.8%,91.5%,91.9%,104%,–,111%,96.4%,116%,94.1%,96.5%,94.1%,–
CCCC(=O)NC(c1cccnc1)c1cc(C(C)=O)c2cccnc2c1O (configuration not stated),62.8%,22.3%,43.9%,13.6%,39.1%,14.5%,20.5%,20.8%,25.1%,52.5%,38.2%,40%,19.6%,31.9%,–,17.1%,69.6%,30.4%,21.7%,–
Cn1cc(-c2nn3cc(-c4ccncc4)nc3s2)c2cc(Cl)ccc21,76%,33.4%,61.2%,43.4%,116%,60.5%,51.3%,10.5%,2.31% (active),-4.53% (active),19.5%,66.8%,78.6%,89.5%,17.2%,–,49.8%,32.4%,14.6%,–
Cc1ccc(Nc2ncnc3c2c(C)nn3-c2ccc([N+](=O)[O-])cc2)cc1,107%,67.8%,90%,91.3%,97.9%,62.8%,63.6%,79.8%,87.3%,68.6%,–,101%,46%,71.7%,84.1%,46.3%,68.6%,80.4%,72.6%,–
Cc1cc(NS(=O)(=O)c2ccc(-c3cnc(C4CC4)o3)cc2)ccc1I,63.3%,42.6%,43.5%,48.7%,75.6%,45.1%,39.3%,19.1%,40.8%,32.9%,–,54.6%,59.9%,66.2%,36.7%,8.32% (active),40%,14.3%,46.4%,–
O=c1[nH]c(CCl)nc2c1cnn2-c1ccccc1,-89.8% (active),100%,99.8%,-20.9% (active),154%,96.7%,97.6%,–,104%,87.1%,82.5%,114%,111%,122%,95.9%,100%,111%,106%,104%,–
COc1ccc(-c2nnc(/N=C3/C(=O)Nc4ccc(Br)cc43)o2)cc1,101%,91.7%,107%,81.3%,143%,93.7%,88.8%,–,96.1%,97.8%,96.2%,107%,101%,108%,91.9%,–,116%,102%,99.9%,–
Cc1nn(-c2ccc(Br)cc2)c2nc(CCl)[nH]c(=O)c12,99.9%,99.5%,100%,-90.1% (active),111%,94.8%,96.3%,83.6%,–,–,-53.9% (active),102%,116%,106%,97.4%,116%,108%,104%,102%,–
O=c1c2c(O)cccc2oc2c3c(cc(O)c12)O[C@H]1OC=C[C@@H]31,95.5%,42.8%,92.6%,79.3%,89.5%,74.9%,–,92.7%,88.5%,42.6%,93.7%,110%,94.5%,78.9%,77.4%,106%,94.9%,87.9%,87.8%,89.1%
COc1cc2cc(Oc3ccc(NC(=O)Nc4cc(C(F)(F)F)cc(C(F)(F)F)c4)cc3)c(C)nc2cc1OCCN(C)C,113%,106%,100%,89.5%,109%,107%,93.4%,–,107%,121%,113%,109%,–,113%,104%,120%,101%,109%,113%,–
